# Tb PYK inh – T. brucei pyruvate kinase inhibition | AID 624173 | TbPYK enzyme, Kinase-Glo Plus ATP luminescence, 45 min | actives 0.12% (n = 410,000) | Q57TT1 | Potency, µM (series often up to 76.8 µM), without a hit: at the top dose activity, negative = inhibition, usual class: inhibitors; also: nearly all actives have a fitted effect of over 50% in size
#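 ADP (130 uM final) triggers the TbPYK reaction after compound addition; incubation is 45 min at room temperature. Kinase-Glo Plus is then added and luminescence imaged. Normalized data are fitted to concentration-effect curves.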
# Giardia FBPA inh-1 – Giardia lamblia aldolase inhibition; A8B2U2; purified Giardia FBPA; actives 0.71% (n = 290,000); Potency, µM (top dose mostly 59.6 µM), for the others: at the highest dose activity, negative = inhibition, hits mostly inhibitors; also: nearly all actives have a fitted effect of over 55% in size
#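 Giardia FBPA (40 nM reagent) was preincubated 10 min at RT with compound (up to 57.5 uM final), then substrate plus GAPDH/TPI/NAD/arsenate coupling system with diaphorase/resazurin was added; resorufin fluorescence (525/598 nm) was read after 20 min.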
# RE007 growth inh – less growth of the S. pombe RE007 Vpr strain; Potency, µM (top dose mostly 92.2 µM), for the others: top-dose activity change, negative = less growth, actives largely listed as inhibitors; actives 0.21% (n = 360,000); S. pombe RE007 Vpr strain, BacTiter-Glo ATP luminescence, 24 h; active = well fitted falling curve with a large enough effect; inconclusive = small, poorly fitted or top-dose-only effect; inactive = no such curve, though single readings can be large or run the other way; also: nearly all actives have a fitted effect of over 50% in size
#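 Fission yeast strain RE007, carrying one chromosomally integrated HIV-1 vpr copy, was seeded at OD 0.01 in PMG+AL medium with 23 nL pinned compound. After 24 h at 30 °C and 99% humidity, viability was read by BacTiter-Glo luminescence.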
# Sm TGR block – inhibitors of Schistosoma mansoni thioredoxin glutathione reductase. actives 3% (n = 360,000). Potency, µM (titrated, usually from 114 µM), for the others: top-dose activity change, negative = inhibition, usual class: inhibitors. purified TGR, DTNB reduction, TNB absorbance 405 nm. AID 485364; also: nearly all actives have a fitted effect of over 60% in size
#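 TGR 20 nM + NADPH 100 uM (dispensed conc.), cpd preinc 15 min RT; start with NADPH (500 uM addition) then DTNB (15 mM addition). Kinetic TNB absorbance, 405 nm filter. Four-parameter Hill fit across titration.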
# LmPK inh – LmPK (Leishmania mexicana) enzyme inhibition | Q27686 | purified LmPK, Kinase-Glo ATP luminescence, 1 h | Potency, µM (highest dose often 57.5 µM), for the others: at the top dose activity change, negative = inhibition, hits mostly inhibitors | actives 0.37% (n = 290,000)
# Target sequence (Q27686 whole entry, looked up): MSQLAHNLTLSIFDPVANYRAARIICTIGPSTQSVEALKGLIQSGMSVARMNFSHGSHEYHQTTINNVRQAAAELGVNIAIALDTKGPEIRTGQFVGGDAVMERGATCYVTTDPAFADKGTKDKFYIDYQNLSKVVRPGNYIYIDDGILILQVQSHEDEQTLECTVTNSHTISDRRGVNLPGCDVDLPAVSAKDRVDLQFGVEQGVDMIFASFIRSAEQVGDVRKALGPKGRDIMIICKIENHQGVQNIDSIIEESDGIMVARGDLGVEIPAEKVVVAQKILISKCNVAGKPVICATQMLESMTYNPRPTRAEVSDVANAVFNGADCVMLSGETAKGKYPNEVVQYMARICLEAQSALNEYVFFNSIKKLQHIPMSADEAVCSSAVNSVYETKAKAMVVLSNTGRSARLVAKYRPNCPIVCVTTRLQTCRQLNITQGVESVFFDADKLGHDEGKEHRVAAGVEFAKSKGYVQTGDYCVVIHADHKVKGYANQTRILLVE
#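 ATP generated from ADP (0.1 mM) and PEP (0.5 mM) by 0.1 nM LmPK over 1 h at room temperature (pH 7.2 imidazole buffer) was detected by coupled luciferase luminescence. Values were normalized to uninhibited and no-enzyme wells.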
# Giardia growth – inhibitors of Giardia lamblia growth. shares compounds with Giardia FBPA inh-1. Giardia lamblia trophozoite growth inhibition. Potency, µM (doses to about 57.5 µM), inactives show at the highest dose activity change, negative = inhibition, actives largely listed as inhibitors. actives 5% (n = 1,500);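 also: trophozoites exposed to compound for 48 h at 37 °C; nearly all actives have a fitted effect of over 70% in size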
# Mammal cell tox – mammalian cytotoxicity of Giardia aldolase inhibitor hits. shares compounds with Giardia FBPA inh-1. mammalian cell viability counter-screen, qHTS. Potency, µM (titrated, usually from 57.5 µM), without a hit: at the highest dose viability change, negative = toxicity, most hits filed as inhibitors. actives 4% (n = 1,500);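 also: Chinese hamster ovary cells used as mammalian cytotoxicity surrogate; viability measured as cellular ATP by luminescence; compound exposure lasted 48 h before reading; nearly all actives have a fitted effect of over 60% in size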
# Giardia FBPA inh-2 – confirmation of Giardia fructose-bisphosphate aldolase inhibitors; shares compounds with Giardia FBPA inh-1; purified Giardia aldolase enzyme activity, qHTS; Potency, µM (doses to about 57.5 µM), for inactives: at the top dose activity change, negative = inhibition, most hits filed as inhibitors; actives 5% (n = 1,500); also: nearly all actives have a fitted effect of over 45% in size
# Rabbit FBPA inh – selectivity test for Giardia aldolase inhibitors: rabbit aldolase | Rabbit muscle FBPA enzyme inhibition, selectivity counter-screen | Potency, µM (top dose mostly 57.5 µM), inactives show at the highest dose activity, negative = inhibition, actives largely listed as inhibitors | shares compounds with Giardia FBPA inh-1 | actives 4% (n = 1,500); also: nearly all actives have a fitted effect of over 60% in size
# GAPDH coupling – GAPDH inhibition flagged for Giardia aldolase hits. shares compounds with Giardia FBPA inh-1. GAPDH coupling enzyme counterscreen, biochemical, qHTS. Potency, µM (doses to about 57.5 µM), inactives show top-dose activity change, negative = inhibition, most hits filed as inhibitors. actives 6% (n = 1,500); also: nearly all actives have a fitted effect of over 55% in size
# * marks the source's active call; other numbers are inactive results; ? = inconclusive; . = no result shown; [ ] = dose if it differs, or a comment. The list is not random: actives were taken first. Their share in the collection is about 3.3%. Unless noted, calls follow the shape of the dose curve; as a rule, active = well fitted curve in the direction sought with a large enough effect; inconclusive = small, poorly fitted or top-dose-only effect, or another doubt; inactive = no such curve, though single readings can be large; an effect the other way counts as inactive or inconclusive. % is scaled to controls: 0 for no effect and ±100 for the full control effect; potency is read from the fitted curve at half-maximal effect.
SMILES,Tb PYK inh,Giardia FBPA inh-1,RE007 growth inh,Sm TGR block,LmPK inh,Giardia growth,Mammal cell tox,Giardia FBPA inh-2,Rabbit FBPA inh,GAPDH coupling
O=C(CCNS(=O)(=O)c1ccc(Br)cc1)NCc1cccs1,1.0%,11.5%,1.6%,-4.6%,-0.9%,.,.,.,.,.
Cc1ccc(N2C(=O)NC(=O)/C(=C/c3cnn(-c4ccc(C)cc4)c3)C2=O)cc1,-19.8%,1.7%,-1.0%,-24.0%,1.1%,.,.,.,.,.
CCc1ccc2nc(N(Cc3cccnc3)C(=O)c3cccs3)sc2c1,2.8%,.,.,6.9%,.,.,.,.,.,.
CCN(CC)c1ccc(N=Cc2c(C)[nH]c3ccccc23)cc1,-5.9%,?,-12.2%,-33.9%,1.5%,5.1%[38.3 µM],-21.7%,?,?,?
NC(Cc1ccc2nonc2c1)C(=O)O (configuration not stated),-2.5%,-10.6%,2.8%,-3.2%,0.7%,.,.,.,.,.
COc1ccc(-n2nc(C(=O)Nc3ccc(Cl)cn3)c3c4ccccc4n(C)c3c2=O)cc1,6.0%,.,.,3.1%,.,.,.,.,.,.
CCNC(=O)C(=O)NCC(c1ccc2c(c1)OCO2)N1CCOCC1 (configuration not stated),1.1%,6.7%,4.7%,5.6%,5.1%,.,.,.,.,.
Clc1ccc(SCCOCCN2CCOCC2)cc1,22.3%,17.8µM*,-10.0%,-18.2%,1.2%,8.6%[10.4 µM],25.1%,10.8%,-0.8%,10.8%
CC(=O)N1CCN(CC(O)COc2ccc(Br)cc2)CC1 (configuration not stated),13.3%,28.2µM*,0.3%,-15.9%,1.2%,?,8.1%,3.9%,13.5%,2.5%
CC(OC(=O)c1nc(Cl)ccc1Cl)C(=O)NC1CCCCC1C (configuration not stated),-4.8%,.,0.5%,8.1%,.,.,.,.,.,.
CC[C@@H]1C=C(C(=O)O)[C@H](c2ccc(OC)c(OC)c2)N1S(=O)(=O)c1ccc(C)cc1,-7.2%,.,7.0%,.,.,.,.,.,.,.
S=C(NCCc1ccccc1)Nc1c(Cl)cccc1Cl,-16.3%,9.98µM*,-10.6%,-21.0%,10.7%,-10.2%[38.3 µM],-30.0%,?,?,?
NNC(=S)NC1CCS(=O)(=O)C1 (configuration not stated),-3.5%,17.7µM*,37.6%,-6.8%,2.6%,28.6%,11.2%,-3.3%,11.9%,2.0%
CC(C)(C)NC(=O)C(c1ccc(-c2ccccc2)cc1)N(C[C@H]1CC[C@@H]([C@@H]2CC[C@H](CO)O2)O1)C(=O)c1ccc2ccccc2c1 (some centres not stated),1.7%,.,-6.0%,.,.,.,.,.,.,.
N#CCCN(CCC#N)S(=O)(=O)c1ccc(C(=O)Nc2nnc(C3=COCCO3)o2)cc1,3.3%,15.8µM*,2.2%,-2.0%,1.7%,?,14.9%,4.8%,16.1%,1.6%
O=C(Oc1ccc(Br)cc1C(=S)N1CCCC1)c1ccccc1Cl,-4.5%,-9.6%,-1.7%,1.1%,3.2%,.,.,.,.,.
NC1=C(O)C(=O)C(c2ccccc2)O1 (configuration not stated),-11.6%,15.8µM*,-3.0%,?,-8.4%,6.2%[10.4 µM],5.2%,-23.6%,-13.4%,-21.8%
COc1cc(/C=C2\SC(c3ccc(C)cc3)=NC2=O)ccc1O,?,17.7µM*,-11.8%,?,28.2µM*,26.3%,-3.2%,?,-29.7%,-1.4%
S=c1nc[nH]c2c1ncn2C1CCCC1,?,3.97µM*,3.3%,-5.7%,-0.6%,7.6%[38.3 µM],-2.9%,-3.2%,-11.4%,-4.7%
COc1ccc(COCC(O)CN2CCCC(C(F)(F)F)C2)cc1 (configuration not stated),.,11.2µM*,.,-8.8%,-7.2%,-14.5%,5.5%,0.8%,4.2%,13.8%
COc1ccc(C(C(=O)NCC2CCCO2)N(C(=O)Cn2nnc3ccccc32)c2ccc(NC(C)=O)cc2)cc1 (configuration not stated),0.0%,.,-20.0%,-0.3%,0.5%,.,.,.,.,.
CCCCN(C)S(=O)(=O)c1ccc(C(=O)Nc2nnc(C3=COCCO3)o2)cc1,1.8%,17.7µM*,-1.5%,11.4%,1.0%[11.5 µM],?,13.6%,5.2%,1.4%,3.4%
OC[C@H]1OC(O)[C@H](O)[C@@H](O)[C@H]1O (some centres not stated),0.6%,6.8%,4.6%[18.4 µM],0.9%,.,.,.,.,.,.
COc1ccc(NC(=O)C(NCC(C)C)c2ccccc2)cc1Cl (configuration not stated),-2.6%,14.1µM*,-11.3%,0.5%,-0.9%,?,1.6%,7.7%,19.6%,1.9%
O=c1ccc2cc3c([nH]c4ccc(Br)cc43)oc-2c1O,.,14.1µM*,.,56.2µM*,-7.7%,20.1%[10.4 µM],7.2%,10µM*,8.91µM*,10µM*
CCOC(=O)C1=C(c2ccccc2)N=C2SCC(=O)N2C1c1cccc(OC)c1 (configuration not stated),6.1%,-0.4%,2.8%,15.0%,10.6%,.,.,.,.,.
O=C(C[n+]1ccccc1)Nc1c(Cl)cc(Cl)cc1Cl,-0.2%,12.6µM*,-12.8%,8.91µM*,-3.4%,24.0%,-5.7%,7.2%,8.4%,9.2%

# From PubChem BioAssay
